Screen size: about 2,100 compounds; about 180 (8.6%) showed an effect of 50% or more. The list comes from a sample in which strong results are over-represented; it also holds similar structures and randomly drawn compounds.

As a reminder, the cell viability is a read-out of living cells in per cent, often relative to untreated cells.

The test system of this experiment is MOLM1 and UCSD/AML1 (averaged). Nature of the experiment: cell viability relative to DMSO control (POC); higher = less growth inhibition. To be noted: 1 µM; 72 h. The method, then:
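Primary viability screen in the 3q26 EVI1-high AML cell lines MOLM1 and UCSD/AML1 (1.5e3 cells/well, 384-well), compounds at 1 uM for 72 h. ATP CellTiter-Glo read-out given as percent of viable cells over DMSO control (POC), averaged over duplicates. DMSO was the negative control and 5 uM etoposide the positive control. This mapping covers the MicroSource Spectrum and Selleck anticancer libraries (drug names).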
Turning to `O=C1C=C2C(=CCOC2O)O1` (stereo not drawn), the cell viability amounted to 1.61%. On to `CCN1C[C@]2(OC(=O)c3ccccc3NC(C)=O)CC[C@H](OC)[C@@]34[C@@H]2C[C@@H]([C@@H]13)[C@@]1(O)C[C@H](OC)[C@H]2C[C@@H]4[C@]1(O)[C@H]2OC`, for which the cell viability was found to be 96.8%. In the case of `CC1(C)N([O-])[N+](=O)C1(C)Br` (stereo not drawn) it was 109%; in that of `N#C/C(=C\c1ccc(O)cc1)C(=O)O` [alpha-CYANO-4-HYDROXYCINNAMIC ACID], 113%. In the case of `CN1CCc2cc3c(cc2C1O)OCO3` (stereo not drawn) it was 102%.

Regarding `COc1cc2c(cc1O)CCN[C@@H]2C`, the cell viability came to 112%. In the case of `CC(C)(N)Cc1ccccc1` it was 110%; in that of `O=C1C=CC(=O)c2ccccc21`, 89.5%; in that of `CNC(Cc1c[nH]c2ccccc12)C(=O)O` (stereo not drawn), 102%.

In the case of `CC[C@@]1(O)C[C@H](O[C@H]2C[C@H](N(C)C)[C@H](O)[C@H](C)O2)c2c(cc3c(c2O)C(=O)c2c(O)cccc2C3=O)[C@H]1C(=O)OC`, the cell viability was found to be 38.5%. In the case of `O=C(O)COc1cc(Cl)c(Cl)cc1Cl`, the cell viability was 98.7%.

On to `CN(CC[C@H](N)CC(=O)N[C@H]1C=C[C@H](n2ccc(N)nc2=O)O[C@@H]1C(=O)O)C(=N)N`, for which the cell viability came to 114%. As for `Cc1ncc(CNC(=O)N(CCCl)N=O)c(N)n1`, the cell viability was 111%. Turning to `CC(=O)O[C@@H]1[C@H]2CC[C@H]3[C@@](C)(O)[C@@H]4C[C@H](O)C(C)(C)[C@@]4(O)[C@H](O)C[C@@]13C[C@@]2(C)O`, the cell viability is 100%. `COc1cc2c(cc1-c1cc3cc4ccoc4cc3oc1=O)OCO2`: the cell viability was found to be 99.4%.

Consider `CC(C)c1cc2c(c(O)c1O)[C@@]1(C(=O)O)CCCC(C)(C)[C@@H]1CC2`, for which the cell viability was found to be 107%. For `CC1(C)C2CC(=O)[C@]3(C)C(CC[C@@]4(C)[C@H](c5ccoc5)OC(=O)[C@H]5O[C@]543)[C@@]2(C)C(=O)C[C@H]1O` (stereo partly drawn), the cell viability worked out at 87.6%.

Regarding `C[C@@H]1C[C@H](O)[C@@]2(O)[C@]13CC(=O)OC[C@@]2(C)[C@@](C)(O)C(=O)C3`, the cell viability turned out to be 92.3%. For `CC(C)C[C@H](CN)CC(=O)O`, the cell viability came to 67.7%. Regarding `COC(=O)C(c1ccccc1)C1CCCCN1` (stereo not drawn), the cell viability was 89.3%. Take `C[C@@H]1O[C@@H](O[C@H]2CC[C@]3(C=O)[C@H]4CC[C@]5(C)[C@@H](C6=CC(=O)OC6)CC[C@]5(O)[C@@H]4CC[C@]3(O)C2)[C@H](O)[C@H](O)[C@H]1O`: the cell viability is 1.83%. For `CC(C)C[C@H]1C(=O)N2CCC[C@H]2[C@]2(O)O[C@](NC(=O)[C@@H]3C=C4c5cccc6[nH]c(Br)c(c56)C[C@H]4N(C)C3)(C(C)C)C(=O)N12`, the cell viability worked out at 108%. As for `O=P1(NCCCl)OCCCN1CCCl` (stereo not drawn) [Ifosfamide], the cell viability amounted to 105%.

Turning to `COc1ccc2c(c1OC)C(=O)O[C@H]2[C@H]1c2cc3c(cc2CCN1C)OCO3`, the cell viability stood at 93.9%. In the case of `Cc1c(O)c(O)cc2c1CC=C1[C@@]2(C)CC[C@@]2(C)[C@@H]3C[C@](C)(C(=O)O)CC[C@]3(C)CC[C@]12C` it was 11.5%; in that of `CC[C@@]1(O)C(=O)OCc2c1cc1n(c2=O)Cc2cc3ccccc3nc2-1`, 1.42%. The same measure for `O=C([O-])c1ccccc1-c1c2cc(Br)c(=O)cc-2oc2[c]([Hg+])c([O-])c(Br)cc12.[Na+].[Na+].[OH-]`: 87.1%.

For `O=P1(NCCCl)OCCCN1CCCl` (stereo not drawn), the cell viability was determined as 105%. Consider `COc1cc2c(cc1OC)[C@@H]1C(=O)c3ccc4c(c3O[C@@H]1CO2)CC(C(C)C)O4` (stereo partly drawn), for which the cell viability turned out to be 77.8%. Regarding `Cc1[nH]c2ccccc2c1CN(C)C`, the cell viability was 109%. In the case of `CSc1nc(NC(C)C)nc(NC(C)C)n1`, the cell viability was 102%. For `CC(=O)O[C@H]1C[C@@H](OC(C)=O)C(C)(C)C2C[C@@H](OC(C)=O)[C@]3(C)C(CC[C@@]4(C)[C@H](c5ccoc5)C(=O)[C@H]5O[C@]543)[C@]21C` (stereo partly drawn), the cell viability was determined as 85.4%. Regarding `COc1cc([C@@H]2c3cc4c(cc3[C@H](OC(C)=O)[C@H]3COC(=O)[C@@H]23)OCO4)cc(OC)c1OC`, the cell viability was determined as 34.9%. The same measure for `CC(C)=CCC[C@]1(C)C=Cc2c(O)c3c(c(CC=C(C)C)c2O1)O[C@]12C(=C[C@@H]4C[C@H]1C(C)(C)O[C@@]2(C/C=C(/C)C(N)=O)C4=O)C3=O`: 13.2%; for `C#CCOS(=O)OC1CCCCC1Oc1ccc(C(C)(C)C)cc1` (stereo not drawn): 89.9%; for `CCCCCCCCCCCCCCCC[n+]1ccccc1`: 62.3%. The same measure for `CC[C@@]1(O)C[C@H](O)c2c(cc3c(c2O)C(=O)c2c(O)ccc(O)c2C3=O)[C@H]1C(=O)OC`: 99.6%; for `C/C=C/c1ccc2c(c1)OCO2`: 108%. In the case of `C=C[C@H]1CN2CC[C@H]1C[C@H]2[C@H](OC(=O)OCC)c1ccnc2ccc(OC)cc12`, the cell viability amounted to 98.5%. For the molecule `C[C@]12CCC(=O)C[C@@H]1CC[C@@H]1[C@@H]2CC[C@]2(C)C(=O)CC[C@@H]12` [5alpha-ANDROSTAN-3,17-DIONE], the cell viability was determined as 101%. Consider `CCC(C)C(=O)O[C@@H]1C[C@@]2(C)[C@H](c3ccoc3)OC(=O)CC23OC2(C)O[C@]14[C@]1(C)[C@@H](CC(=O)OC)C5(C)CC1(O)[C@](O)(C5OC(=O)C1(C)OC1C)[C@@H](OC(C)=O)[C@]34O2` (stereo partly drawn), for which the cell viability was 95.6%. The same measure for `CC(C)c1ccc2c(c1O)CC[C@H]1C3=C(CC[C@]21C)C(=O)OC3`: 89.3%. The same measure for `COc1cc([C@@H]2c3cc4c(cc3[C@H](O)[C@H]3COC(=O)[C@H]23)OCO4)cc(OC)c1OC`: 6.17%; for `C[N+]12CC[C@@]34c5ccccc5N5C(=O)C[C@@H]6OCC=C(C1)[C@H](C[C@@H]32)[C@@H]6[C@H]54` (stereo partly drawn): 102%. Regarding `CN1C[C@H](C(=O)N[C@]2(C)O[C@@]3(O)[C@@H]4CCCN4C(=O)[C@H](Cc4ccccc4)N3C2=O)C[C@@H]2c3cccc4[nH]cc(c34)C[C@H]21`, the cell viability was 112%.

As to `CC(C)(C)C(=O)C(Oc1ccc(Cl)cc1)n1cncn1` (stereo not drawn), the cell viability was found to be 99.8%. The same measure for `CO[C@H]1C[C@H](O[C@H]2CC[C@]3(C=O)[C@H]4CC[C@]5(C)[C@@H](C6=CC(=O)OC6)CC[C@]5(O)[C@@H]4CC[C@]3(O)C2)O[C@H](C)[C@H]1O`: 3.81%; for `CC(=O)O[C@H]1C[C@H](O[C@H]2[C@@H](O)C[C@H](O[C@H]3[C@@H](O)C[C@H](O[C@H]4CC[C@@]5(C)[C@H](CC[C@@H]6[C@@H]5C[C@@H](O)[C@]5(C)[C@@H](C7=CC(=O)OC7)CC[C@]65O)C4)O[C@@H]3C)O[C@@H]2C)O[C@H](C)[C@H]1O[C@@H]1O[C@H](CO)[C@@H](O)[C@H](O)[C@H]1O`: 3.89%; for `CC(=O)O[C@H]1CC[C@@]2(C)[C@H](CC[C@@H]3[C@@H]2CC[C@]2(C)[C@@H](C4=CC(=O)OC4)[C@@H](OC(C)=O)C[C@]32O)C1`: 2.29%. For the molecule `O=c1c2ccccc2[se]n1-c1ccccc1`, the cell viability is 97.5%. The same measure for `C[C@@H](N)[C@@H](O)c1ccccc1`: 106%; for `O=c1ccc2c(O)c3ccoc3cc2o1`: 91.2%. Consider `CC[C@H]1[C@@H]2C[C@H]3[C@@H]4N(C)c5ccccc5[C@]45C[C@@H]([C@@H]2[C@H]5O)N3[C@@H]1O`, for which the cell viability was 109%. Regarding `CCN1C[C@]2(COC)[C@H](O)C[C@H](OC)[C@@]34[C@@H]5C[C@@]6(O)[C@H](OC(=O)c7ccccc7)[C@@H]5[C@@](OC(C)=O)([C@@H]([C@H](OC)[C@H]23)[C@@H]14)[C@@H](O)[C@@H]6OC`, the cell viability was determined as 100%. As for `COc1cc2c(cc1O)C[C@H]1c3c(cc(O)c(OC)c3-2)CCN1C`, the cell viability amounted to 99%.

For `N#Cc1c(Cl)c(Cl)c(Cl)c(C#N)c1Cl`, the cell viability is 1.55%.

Take `CC1=C(O)C(=O)C=C2C1=CC=C1[C@@]2(C)CC[C@@]2(C)[C@@H]3C[C@](C)(C(=O)O)CC[C@]3(C)CC[C@]12C`: the cell viability was 30.1%.

As for `C=C(C)c1cc2cc(C(C)=O)c(O)cc2o1`, the cell viability is 104%. For `C[C@@H](CO)NC(=O)[C@@H]1C=C2c3cccc4[nH]cc(c34)C[C@H]2N(C)C1`, the cell viability is 102%.

`C/C=C(\C)C(=O)O[C@H]1C[C@@H](OC(C)=O)[C@@]2(C(=O)OC)CO[C@H]3[C@@H](O)[C@@](C)([C@]45O[C@@]4(C)[C@H]4C[C@@H]5O[C@@H]5OC=C[C@@]54O)[C@H]4[C@]1(CO[C@]4(O)C(=O)OC)[C@@H]32`: the cell viability is 97.3%. The same measure for `C[C@@]12C(=O)OC(=O)[C@]1(C)[C@H]1CC[C@@H]2O1`: 101%; for `Oc1cc(Cl)ccc1Oc1ccc(Cl)cc1Cl`: 95.1%; for `CC(=O)O[C@@H]1C[C@@]2(C)[C@H](c3ccoc3)C[C@H]3O[C@]32[C@]2(C)C(=O)C(O)=C3C(C)(C)C(=O)C=C[C@]3(C)[C@@H]12`: 19.3%. In the case of `O=C1C(Cl)=C(Cl)C(=O)C(Cl)=C1Cl` it was 114%; in that of `COC(=O)NC(=S)Nc1ccccc1NC(=S)NC(=O)OC`, 116%; in that of `CC(C)=CCC[C@]1(C)C=Cc2c(O)c3c(c(CC=C(C)C)c2O1)O[C@]12C(=C[C@@H]4C[C@H]1C(C)(C)O[C@@]2(C/C=C(/C)C(=O)O)C4=O)C3=O`, 1.06%. Regarding `CC1=CC(=O)c2c(O)cccc2C1=O`, the cell viability worked out at 74.6%. Consider `CC1(C)C2C[C@@H](O)[C@]3(C)C(CC[C@@]4(C)[C@H](c5ccoc5)OC(=O)[C@H]5O[C@]543)[C@@]2(C)[C@@H](O)C[C@H]1O` (stereo partly drawn), for which the cell viability worked out at 106%.

Take `O=C1CN=C(c2ccccc2Cl)c2cc([N+](=O)[O-])ccc2N1`: the cell viability was 87%.

As for `CN1C[C@H](C(=O)N[C@]2(C)O[C@@]3(O)[C@@H]4CCCN4C(=O)[C@H](Cc4ccccc4)N3C2=O)C=C2c3cccc4[nH]cc(c34)C[C@H]21`, the cell viability turned out to be 48.2%. For `Cc1ccc(O)cc1.Cc1cccc(O)c1.Cc1ccccc1O`, the cell viability worked out at 98.6%. In the case of `CC(=O)CC1CCCCN1` (stereo not drawn) it was 102%. For `NC(=O)c1ccc(N)nc1`, the cell viability came to 88%.
